# Test results published in PMC4336329 (PLoS ONE, 2015).
# Hit rate of the full screen: of about 310,000 compounds, about 14,000 (4.5%) showed an effect of 50% or more. Effects have a minus sign here. The full list was thinned out, with strong results kept by preference.
# Biological target: human ether-à-go-go-related gene (hERG) potassium channel (human, UniProt Q12809)
# Assay: primary screen, population patch clamp on CHO cells stably expressing hERG; higher = less effect of the substance
# 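Also: peak tail current of the secondary pulse compared with the same well before compound.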
# Chain of human ether-à-go-go-related gene (hERG) potassium channel (Q12809 whole entry, looked up): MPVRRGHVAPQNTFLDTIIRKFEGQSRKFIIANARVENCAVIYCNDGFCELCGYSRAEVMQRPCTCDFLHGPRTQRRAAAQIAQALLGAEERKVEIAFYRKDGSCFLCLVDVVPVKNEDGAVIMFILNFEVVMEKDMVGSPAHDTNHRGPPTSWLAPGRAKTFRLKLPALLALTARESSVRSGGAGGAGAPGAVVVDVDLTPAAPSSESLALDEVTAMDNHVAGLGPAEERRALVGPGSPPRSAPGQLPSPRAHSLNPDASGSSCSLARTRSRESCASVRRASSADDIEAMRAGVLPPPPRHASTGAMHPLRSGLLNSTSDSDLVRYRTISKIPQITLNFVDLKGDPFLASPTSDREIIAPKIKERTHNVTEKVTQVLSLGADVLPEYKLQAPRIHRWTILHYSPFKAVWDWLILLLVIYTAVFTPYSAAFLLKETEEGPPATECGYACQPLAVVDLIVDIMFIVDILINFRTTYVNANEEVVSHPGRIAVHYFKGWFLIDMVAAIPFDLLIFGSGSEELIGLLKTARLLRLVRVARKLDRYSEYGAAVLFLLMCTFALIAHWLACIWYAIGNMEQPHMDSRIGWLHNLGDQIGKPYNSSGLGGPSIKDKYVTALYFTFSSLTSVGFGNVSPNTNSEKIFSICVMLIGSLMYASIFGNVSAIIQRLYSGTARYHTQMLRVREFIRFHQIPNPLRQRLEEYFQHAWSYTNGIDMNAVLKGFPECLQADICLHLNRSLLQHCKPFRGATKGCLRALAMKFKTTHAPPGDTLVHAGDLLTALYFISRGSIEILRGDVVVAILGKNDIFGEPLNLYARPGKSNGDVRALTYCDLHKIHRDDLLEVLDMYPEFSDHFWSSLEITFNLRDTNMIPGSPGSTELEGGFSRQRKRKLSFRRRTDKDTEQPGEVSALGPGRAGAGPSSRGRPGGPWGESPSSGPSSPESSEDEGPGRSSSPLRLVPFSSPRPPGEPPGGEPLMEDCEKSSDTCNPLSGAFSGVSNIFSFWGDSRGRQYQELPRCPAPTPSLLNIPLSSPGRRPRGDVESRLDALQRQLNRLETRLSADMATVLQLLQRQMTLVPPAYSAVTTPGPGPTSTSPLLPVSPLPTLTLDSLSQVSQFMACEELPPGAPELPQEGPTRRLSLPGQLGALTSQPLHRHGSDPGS
row,Compound,"hERG current change (%, negative = inhibition) at 10uM"
1,CCO[C@H]1OC(C(=O)NCc2nc3ccccc3[nH]2)=C[C@@H](c2cn(C(C)=O)c3ccccc23)[C@@H]1CCCO,-49.7%
2,Cc1ccc(C)c(N2CCN(S(=O)(=O)c3csc(C(N)=O)c3)CC2)c1,-8.27%
3,O=C(NCc1ccccc1)c1ccc(F)c(S(=O)(=O)N2CCOCC2)c1,-17.4%
4,O=C(Nc1cc(C(F)(F)F)ccc1Cl)C(Sc1cccc[n+]1[O-])c1ccccc1 (stereo not drawn),-14.5%
5,COc1ccc(-c2cc(-c3ccc(F)cc3)nc(N3CCN(C)CC3)n2)cc1,-3.88%
6,CC1(OC(=O)CCc2ccccc2)C(=O)C=C2C=C3CCCN3C=C2C1=O (stereo not drawn),-1.36%
7,C=CCn1c(SCC(=O)N2CCN(c3ccccc3)CC2)nnc1-c1ccco1,-25.7%
8,CC(C)c1cc(-c2cc(-c3ccc(Cl)cc3)on2)nc(NC2CCCC2)n1,13.3%
9,COC(=O)c1ccccc1NC(=O)c1ccccc1OC,-23.1%
10,Cc1ccc(C)c(Cn2c(=O)n(CCCC(=O)NCc3ccco3)c(=O)c3ccccc32)c1,0.892%
11,CCOC(=O)N1CCC(N2CCCC(C(=O)c3ccccc3OC)C2)CC1 (stereo not drawn),-67.7%
12,COc1ccc(CN2CCN(C(c3ccc(F)cc3)c3ccc(F)cc3)CC2)c(OC)c1OC.Cl,-13.3%
13,Cc1ccccc1-c1cc(C(=O)NCc2ccco2)n(CC2CC(c3cccnc3)=NO2)n1 (stereo not drawn),-15.6%
14,O=C(NCC1CCCN(Cc2ccc3nonc3c2)C1)c1ccc(F)cc1 (stereo not drawn),-60.8%
15,O=C(CSc1nc2ccccc2c(=O)n1CCC(=O)N1CCCCC1)NCc1ccccc1,-70.4%
16,CS(=O)(=O)N1CCN(CC2CC3C=CC2C3)CC1.O=C(O)C(=O)O (stereo not drawn),5.01%
17,CCC(=O)c1ccc(OCC(=O)N2CCN(C(=O)c3ccccc3)CC2)cc1,-37.8%
18,Cc1cc2c3c(c1C)C(=O)C(=O)N3C(C)(C)CC2C (stereo not drawn),6.5%
19,CCOC(=O)C1(CCc2ccccc2)CCN(C(=O)C2CCOCC2)CC1,-53.1%

row,Compound,"hERG current change (%, negative = inhibition) at 10uM"
1,Cc1cccn2c(=O)c3cc(S(=O)(=O)c4ccccc4)c(=N)n(CC4CCCO4)c3nc12 (stereo not drawn),-15.3%
2,Cc1[nH]nc2c1C(c1ccco1)C(C#N)=C(N)O2 (stereo not drawn),18.4%
3,CCOc1ccc(C(=O)Nc2ccccc2N2CCN(C(=O)c3ccccc3)CC2)cc1[N+](=O)[O-],-83.3%
4,CCOc1cccc(C2/C(=C(/O)c3ccc4c(c3)CC(C)O4)C(=O)C(=O)N2CCN2CCOCC2)c1 (stereo not drawn),14.7%
5,Cc1ccc(-n2cc(CCCCCCCCC(=O)O)nn2)cc1,-12.3%
6,CC(=O)N/C(=C/c1ccc2c(c1)OCO2)C(=O)NCCO,9.66%
7,CCOc1cccc(CN2CCN(Cc3ccc(C)o3)C(CCO)C2)c1O (stereo not drawn),-13.1%
8,COc1ccc(CCNC2CCCCC2)cc1.O=C(O)C(=O)O,-15.9%
9,COc1cc(OC)c(NC(=O)CCc2nc(-c3ccc(C)cc3)no2)cc1Cl,6.21%
10,CCn1c(SCc2ccccc2)nnc1C1CCN(S(=O)(=O)c2ccc(OC)cc2)CC1,-60.8%
11,O=C(CSc1ccccc1)OCC(=O)N1CCN(C(=O)c2ccco2)CC1,-27%
12,CCOC(=O)C1CCCN(Cc2ccc(O)c(OC)c2)C1 (stereo not drawn),-6.59%
13,CCN(Cc1ccccc1)CC(O)COC(c1ccc(OC)cc1)c1ccc(OC)cc1 (stereo not drawn),-75.1%
14,CCOC(=O)c1cccc(S(=O)(=O)N2CCCC2)c1,8.7%
15,Cc1cc(C(=O)NC2CCCc3c2cnn3-c2ccc(C)c(C)c2)no1 (stereo not drawn),-42.9%
16,CC(C)CCN1CCN(Cc2ccon2)CC1CCO (stereo not drawn),4.53%
17,Cc1cccc(CNc2ncnc3ccc(-c4ccoc4)cc23)c1,-12.4%
18,COc1ccc(-n2nc(C(=O)NCC(=O)NC(C)C)c3ccccc3c2=O)c(OC)c1,11.3%
19,COc1ccc(C(OCC(O)CNCCc2ccc(S(N)(=O)=O)cc2)c2ccc(OC)cc2)cc1 (stereo not drawn),-43.2%

row,Compound,"hERG current change (%, negative = inhibition) at 10uM"
1,COc1ccc(COC(=O)C2CCN(S(=O)(=O)c3ccc(C)cc3)CC2)cc1,-7.61%
2,COc1ccc(C)cc1NC(=O)C(OC(=O)c1ccc(Cl)c(S(=O)(=O)N(C)c2ccccc2)c1)c1ccccc1 (stereo not drawn),-0.711%
3,CCOc1c(C)cnc2c1c(=O)n(Cc1cccc(Cl)c1)c(=O)n2C,-36.1%
4,O=C(C1CCN(C2CCN(Cc3cccc4c3OCO4)CC2)CC1)N1CCOCC1,-34.7%
5,CC1CN(CCc2ccccc2)c2nc3c(c(=O)n(CC(N)=O)c(=O)n3C)n2C1 (stereo not drawn),2.53%
6,O=C(NCc1ccco1)C1CCN(C(=O)c2cc3sccc3n2Cc2ccc(Cl)cc2)CC1,-64.8%
7,CCOC(=O)C1CCN(C(=O)Nc2ccc3oc(C)nc3c2)CC1,7.35%
8,Cc1ccn2c(CN(C)CCn3nc(C)cc3C)c(C(=O)N3CCCCCC3)nc2c1,4.86%
9,Cc1ccc(C(OCC(O)CNC(CO)C(O)c2ccc([N+](=O)[O-])cc2)c2ccccc2)cc1 (stereo not drawn),-22.4%
10,CN=C(Nc1cccnc1)c1ccccc1,15.6%
11,CCS(=O)(=O)NCc1nnc2n1-c1ccc(Br)cc1C(c1ccccc1Cl)=NC2,-49%
12,CN(Cc1nccn1C)C(=O)C1CCC(=O)N(CCc2ccc(Cl)cc2)C1 (stereo not drawn),-53.8%
13,COc1cccc(CCN2CCC(CNS(=O)(=O)c3cc(-c4cc(C)no4)ccc3C)CC2)c1,-77.2%
14,COCc1nc2ccccc2n1CCc1ccccc1,-33.6%
15,CCOC(=O)C1(CCc2ccccc2)CCN(C(=O)[C@@H]2C[C@@H](C)NC(=S)N2)CC1,6.08%
16,O=C(C[n+]1ccccc1)Nc1c(Cl)cc(Cl)cc1Cl.[Cl-],13.1%
17,S=c1oc(-c2ccncc2)nn1CCc1ccncc1,13%
18,CCN1CCN(c2ccc(S(=O)(=O)N3CCCCC3)cc2NC(=O)c2sccc2C)CC1,-71.4%
19,CCOC(=O)C1CCN(S(=O)(=O)c2cccc(-c3cn4cccnc4n3)c2)CC1,-24.7%
